From PubChem BioAssay (EPA / NIEHS)
Results filed as inconclusive are left out. The source made the active and inactive calls. Rule for the calls, unless noted: active = hit-call score of the fitted dose curve at least 0.9, where 1 is the maximum; inconclusive = response in the unintended direction; inactive = score below 0.9.

target: Estrogen receptor (Homo sapiens) (UniProt P03372); experiment: CCTE_Deisenroth_AIME_384WELL_LUC_Active: CCTE's 384-well Estrogen Receptor Transactivation Assay with AIME metabolic competence (ERTA luciferase; metabolism positive), Deisenroth Lab (AID 2284030)
Sequence (P03372 whole entry, looked up): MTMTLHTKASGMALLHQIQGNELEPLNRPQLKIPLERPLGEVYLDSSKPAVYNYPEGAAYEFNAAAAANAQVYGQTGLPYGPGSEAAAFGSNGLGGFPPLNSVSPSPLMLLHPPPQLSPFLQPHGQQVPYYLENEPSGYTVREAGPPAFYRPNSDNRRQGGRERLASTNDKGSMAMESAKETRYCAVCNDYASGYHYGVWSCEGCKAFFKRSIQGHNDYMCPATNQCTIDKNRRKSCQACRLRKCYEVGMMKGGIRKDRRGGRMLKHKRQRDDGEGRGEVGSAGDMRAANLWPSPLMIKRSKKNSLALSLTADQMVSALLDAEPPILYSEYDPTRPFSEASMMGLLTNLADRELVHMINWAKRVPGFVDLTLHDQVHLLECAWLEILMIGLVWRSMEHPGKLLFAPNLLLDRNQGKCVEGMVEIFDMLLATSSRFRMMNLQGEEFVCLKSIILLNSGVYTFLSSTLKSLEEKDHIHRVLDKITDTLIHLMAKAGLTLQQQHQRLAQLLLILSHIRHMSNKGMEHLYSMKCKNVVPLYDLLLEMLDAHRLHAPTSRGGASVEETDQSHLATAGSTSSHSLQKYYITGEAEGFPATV
Procedure, shortened: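 AIME metabolism-positive mode: chemicals 0.002 - 200 uM, 2 h with alginate-bound PB/BNF-induced rat S9 → medium to VM7Luc4E2 ERTA, 24 h → luciferase. Positive fit vs 17beta-estradiol; n=4 typical.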

**Q.** For `CCCCCCCCCCCCN1CCOCC1`, which outcome is on record?
**A.** inactive

**Q.** For `CC(=O)CC(=O)N(C)C`, which outcome is on record?
**A.** inactive

**Q.** For `CC(C)C(=O)c1ccccc1`, which outcome is on record?
**A.** inactive

**Q.** For `CCCC[N+](C)(CCCC)CCCC`, which outcome is on record?
**A.** inactive

**Q.** For `C=C(C)C(N)=O`, which outcome is on record?
**A.** inactive

**Q.** For `[Na+]`, which outcome is on record?
**A.** inactive

**Q.** For `CCCCOCCOCCOCCO`, which outcome is on record?
**A.** inactive

**Q.** Which outcome does the source give for `CCCC1CCC(=O)CC1` here?
**A.** inactive

**Q.** Which outcome does the source give for `NC(N)=S` here?
**A.** inactive

**Q.** For `CCCCCCCCOC(=O)c1ccc(O)cc1`, which outcome is on record?
**A.** inactive

**Q.** For `CC(=O)OC/C=C(C)/C=C/C=C(C)/C=C/C1=C(C)CCCC1(C)C`, which outcome is on record?
**A.** inactive

**Q.** Which outcome does the source give for `C1CCCNCC1` here?
**A.** inactive

**Q.** With `C=CC(C)CCCC(C)(C)O` (centres undefined) as the molecule, how does the outcome read?
**A.** inactive

**Q.** With `Cc1cccc(O)c1` as the molecule, how does the outcome read?
**A.** inactive

**Q.** Which outcome does the source give for `CCCO` here?
**A.** inactive

**Q.** Which AC50 does the source give for `[O-]/[N+](=N\O)c1ccccc1` here?
**A.** 72.8 µM (active)

**Q.** With `CC(C)N(c1ccccc1)C(C)C` as the molecule, how does the outcome read?
**A.** inactive

**Q.** With `CN(C)C(=O)Nc1ccccc1` as the molecule, how does the outcome read?
**A.** inactive

system: not listed separately; experiment: CCTE_Shafer_MEA_dev_firing_rate_mean: CCTE's Neural Network Formation Assay for Mean Firing Rate, Shafer Lab (AID 2284031; active = hit-call score of the fitted dose curve at least 0.9, where 1 is the maximum; inactive = score below 0.9)
Procedure, shortened: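 Primary rat cortical neurons on 48-well MEA plates, exposed from plating day 0 with dosing renewed on DIV 5 and 9. Mean well firing rate over active electrodes, recorded days 5, 7, 9, 12, summarised as trapezoidal AUC.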

**Q.** Which outcome does the source give for `CCCCC(CC)COC(=O)COc1ccc(Cl)cc1C` (centres undefined) here?
**A.** inactive

**Q.** Which outcome does the source give for `N#CCCNCCC#N` here?
**A.** inactive

**Q.** For `CC(C)Cc1ccc(C(C)C(=O)O)cc1` (centres undefined), which outcome is on record?
**A.** inactive

system: not listed separately; experiment: CCTE_Shafer_MEA_dev_per_burst_spike_percent: CCTE's Neural Network Formation Assay for Percent of Spikes in a Burst, Shafer Lab (AID 2284032; active = hit-call score of the fitted dose curve at least 0.9, where 1 is the maximum; inactive = score below 0.9)
Procedure, shortened: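 Rat primary cortical neurons on 16-electrode MEA wells, dosed from plating day 0 for 12 days with renewal on DIV 5 and 9; spikes-in-bursts percentage averaged over bursting electrodes, collapsed as AUC across days 5, 7, 9, 12; loss direction versus DMSO.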

**Q.** With `CCCCC(CC)COC(=O)COc1ccc(Cl)cc1C` (centres undefined) as the molecule, how does the outcome read?
**A.** inactive

**Q.** With `N#CCCNCCC#N` as the molecule, how does the outcome read?
**A.** inactive

**Q.** For `CC(C)Cc1ccc(C(C)C(=O)O)cc1` (centres undefined), which outcome is on record?
**A.** inactive

system: not listed separately; experiment: CCTE_Deisenroth_AIME_384WELL_CTox_Active: Cytotoxicity Assessment (CTOX) in CCTE's 384-well Estrogen Receptor Transactivation Assay with AIME metabolic competence (metabolism positive), Deisenroth Lab (AID 2284037);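 note: chemicals first conditioned 2 h by alginate-bound induced rat liver S9 before cells; activity means signal loss indicating cell death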
Procedure, shortened: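 VM7Luc4E2 breast cells received medium pre-incubated 2 h with chemical over alginate microspheres holding induced male Sprague Dawley rat liver S9; viability read 24 h later by protease-substrate fluorescence. Loss of signal, bidirectional fit, 0.002–200 uM.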

**Q.** Which outcome does the source give for `CCCCCCCCCCCCN1CCOCC1` here?
**A.** inactive

**Q.** Which outcome does the source give for `CC(=O)CC(=O)N(C)C` here?
**A.** inactive

**Q.** For `CC(C)C(=O)c1ccccc1`, which outcome is on record?
**A.** inactive

**Q.** Which outcome does the source give for `C=C(C)C(N)=O` here?
**A.** inactive

**Q.** For `NC(N)=S`, which outcome is on record?
**A.** inactive

**Q.** For `CC(=O)OC/C=C(C)/C=C/C=C(C)/C=C/C1=C(C)CCCC1(C)C`, which outcome is on record?
**A.** inactive

**Q.** Which outcome does the source give for `C1CCCNCC1` here?
**A.** inactive

**Q.** Which outcome does the source give for `Cc1cccc(O)c1` here?
**A.** inactive

**Q.** With `CCCCCCCCCCCCOCCOS(=O)(=O)O` as the molecule, how does the AC50 read?
**A.** 147 µM (active)

**Q.** Which outcome does the source give for `CC(C)N(c1ccccc1)C(C)C` here?
**A.** inactive

target: Estrogen receptor (Homo sapiens) (UniProt P03372); experiment: CCTE_Deisenroth_AIME_384WELL_LUC_Inactive: CCTE's 384-well Estrogen Receptor Transactivation Assay without AIME metabolic competence (ERTA luciferase; metabolism negative), Deisenroth Lab (AID 2284038);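 note: hits raise estrogen receptor luciferase signal so potencies reflect agonists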
Procedure, shortened: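 Metabolism-negative mode: chemicals (10-point, 0.002–200 uM) held 2 h with alginate-water microspheres, then conditioned medium applied to VM7Luc4E2 cells for 24 h. Luciferase induction referenced to 17beta-estradiol.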

**Q.** With `CCCCCCCCCCCCN1CCOCC1` as the molecule, how does the outcome read?
**A.** inactive

**Q.** Which outcome does the source give for `CC(=O)CC(=O)N(C)C` here?
**A.** inactive

**Q.** With `CC(C)C(=O)c1ccccc1` as the molecule, how does the outcome read?
**A.** inactive

**Q.** For `C=C(C)C(N)=O`, which outcome is on record?
**A.** inactive

**Q.** For `[Na+]`, which outcome is on record?
**A.** inactive

**Q.** Which outcome does the source give for `O=C1OC2(c3ccc(O)cc3Oc3cc(O)ccc32)c2ccccc21` here?
**A.** inactive

**Q.** With `CCCCOCCOCCOCCO` as the molecule, how does the outcome read?
**A.** inactive

**Q.** Which outcome does the source give for `CCCC1CCC(=O)CC1` here?
**A.** inactive

**Q.** For `NC(N)=S`, which outcome is on record?
**A.** inactive

**Q.** With `CCCCCCCCOC(=O)c1ccc(O)cc1` as the molecule, how does the AC50 read?
**A.** 39.7 µM (active)

**Q.** With `CC(=O)OC/C=C(C)/C=C/C=C(C)/C=C/C1=C(C)CCCC1(C)C` as the molecule, how does the outcome read?
**A.** inactive

**Q.** With `C1CCCNCC1` as the molecule, how does the outcome read?
**A.** inactive

**Q.** For `CCC(=O)OC(C)(C)C1CC=C(C)CC1` (centres undefined), which outcome is on record?
**A.** inactive

**Q.** With `C=CC(C)CCCC(C)(C)O` (centres undefined) as the molecule, how does the outcome read?
**A.** inactive

**Q.** For `Cc1cccc(O)c1`, which outcome is on record?
**A.** inactive

**Q.** With `CCCO` as the molecule, how does the outcome read?
**A.** inactive

**Q.** With `[O-]/[N+](=N\O)c1ccccc1` as the molecule, how does the AC50 read?
**A.** 59 µM (active)

**Q.** With `CC(C)N(c1ccccc1)C(C)C` as the molecule, how does the outcome read?
**A.** inactive

**Q.** For `CN(C)C(=O)Nc1ccccc1`, which outcome is on record?
**A.** inactive

system: not listed separately; experiment: CCTE_Deisenroth_AIME_384WELL_CTox_Inactive: Cytotoxicity Assessment (CTOX) in CCTE's 384-well Estrogen Receptor Transactivation Assay without AIME metabolic competence (metabolism negative), Deisenroth Lab (AID 2284039);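 note: cell viability via live-cell protease substrate cleaved to fluorescent probe; cells exposed 24 h to medium preincubated 2 h with alginate-water beads without S9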
Procedure, shortened: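 Fluorescent protease-substrate viability readout after 24 h exposure of VM7Luc4E2 cells to conditioned medium. Chemicals (0.002–200 uM) first sat 2 h over alginate-water beads, no S9. Data fitted bidirectionally, loss of signal meaning viability loss.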

**Q.** With `CCCCCCCCCCCCN1CCOCC1` as the molecule, how does the outcome read?
**A.** inactive

**Q.** For `CC(=O)CC(=O)N(C)C`, which outcome is on record?
**A.** inactive

**Q.** For `CC(C)C(=O)c1ccccc1`, which outcome is on record?
**A.** inactive

**Q.** For `CCCC[N+](C)(CCCC)CCCC`, which outcome is on record?
**A.** inactive

**Q.** For `C=C(C)C(N)=O`, which outcome is on record?
**A.** inactive

**Q.** Which outcome does the source give for `NC(N)=S` here?
**A.** inactive

**Q.** For `CC(=O)OC/C=C(C)/C=C/C=C(C)/C=C/C1=C(C)CCCC1(C)C`, which outcome is on record?
**A.** inactive

**Q.** Which outcome does the source give for `C1CCCNCC1` here?
**A.** inactive

**Q.** For `C=CC(C)CCCC(C)(C)O` (centres undefined), which outcome is on record?
**A.** inactive

**Q.** With `Cc1cccc(O)c1` as the molecule, how does the outcome read?
**A.** inactive

**Q.** For `CCCCCCCCCCCCOCCOS(=O)(=O)O`, which AC50 is on record?
**A.** 107 µM (active)

**Q.** For `CC(C)N(c1ccccc1)C(C)C`, which outcome is on record?
**A.** inactive

**Q.** For `CN(C)C(=O)Nc1ccccc1`, which outcome is on record?
**A.** inactive

system: not listed separately; experiment: CCTE_Shafer_MEA_dev_active_electrodes_number: CCTE's Neural Network Formation Assay for Number of Active Electrodes, Shafer Lab (AID 2284040)
Procedure, shortened: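 Primary rat cortical neurons on 16-electrode MEA wells, exposed from day 0 through day 12 with compound renewed at DIV 5 and 9 feeds. Active electrodes (mean firing ≥5 spikes/min) counted at DIV 5, 7, 9, 12; trapezoidal AUC across days, loss-of-signal versus DMSO.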

**Q.** For `CCCCC(CC)COC(=O)COc1ccc(Cl)cc1C` (centres undefined), which outcome is on record?
**A.** inactive

**Q.** Which outcome does the source give for `N#CCCNCCC#N` here?
**A.** inactive

**Q.** Which outcome does the source give for `CC(C)Cc1ccc(C(C)C(=O)O)cc1` (centres undefined) here?
**A.** inactive
